This is one part of a sample in which hits are shown more often than they occur.
KDM5B inhibitor = KDM5B demethylase inhibition | Q9UGL1 | KDM5B demethylase, FDH-coupled NADH fluorescence (FDH is formaldehyde dehydrogenase) | Potency, µM (doses to about 57.7 µM), usual class: inhibitors | 220,000 tested, 2.6% active; active means well fitted inhibition curve with a large enough effect; further: nearly all actives have a fitted effect of over 70% in size
Target sequence (Q9UGL1 whole entry, looked up): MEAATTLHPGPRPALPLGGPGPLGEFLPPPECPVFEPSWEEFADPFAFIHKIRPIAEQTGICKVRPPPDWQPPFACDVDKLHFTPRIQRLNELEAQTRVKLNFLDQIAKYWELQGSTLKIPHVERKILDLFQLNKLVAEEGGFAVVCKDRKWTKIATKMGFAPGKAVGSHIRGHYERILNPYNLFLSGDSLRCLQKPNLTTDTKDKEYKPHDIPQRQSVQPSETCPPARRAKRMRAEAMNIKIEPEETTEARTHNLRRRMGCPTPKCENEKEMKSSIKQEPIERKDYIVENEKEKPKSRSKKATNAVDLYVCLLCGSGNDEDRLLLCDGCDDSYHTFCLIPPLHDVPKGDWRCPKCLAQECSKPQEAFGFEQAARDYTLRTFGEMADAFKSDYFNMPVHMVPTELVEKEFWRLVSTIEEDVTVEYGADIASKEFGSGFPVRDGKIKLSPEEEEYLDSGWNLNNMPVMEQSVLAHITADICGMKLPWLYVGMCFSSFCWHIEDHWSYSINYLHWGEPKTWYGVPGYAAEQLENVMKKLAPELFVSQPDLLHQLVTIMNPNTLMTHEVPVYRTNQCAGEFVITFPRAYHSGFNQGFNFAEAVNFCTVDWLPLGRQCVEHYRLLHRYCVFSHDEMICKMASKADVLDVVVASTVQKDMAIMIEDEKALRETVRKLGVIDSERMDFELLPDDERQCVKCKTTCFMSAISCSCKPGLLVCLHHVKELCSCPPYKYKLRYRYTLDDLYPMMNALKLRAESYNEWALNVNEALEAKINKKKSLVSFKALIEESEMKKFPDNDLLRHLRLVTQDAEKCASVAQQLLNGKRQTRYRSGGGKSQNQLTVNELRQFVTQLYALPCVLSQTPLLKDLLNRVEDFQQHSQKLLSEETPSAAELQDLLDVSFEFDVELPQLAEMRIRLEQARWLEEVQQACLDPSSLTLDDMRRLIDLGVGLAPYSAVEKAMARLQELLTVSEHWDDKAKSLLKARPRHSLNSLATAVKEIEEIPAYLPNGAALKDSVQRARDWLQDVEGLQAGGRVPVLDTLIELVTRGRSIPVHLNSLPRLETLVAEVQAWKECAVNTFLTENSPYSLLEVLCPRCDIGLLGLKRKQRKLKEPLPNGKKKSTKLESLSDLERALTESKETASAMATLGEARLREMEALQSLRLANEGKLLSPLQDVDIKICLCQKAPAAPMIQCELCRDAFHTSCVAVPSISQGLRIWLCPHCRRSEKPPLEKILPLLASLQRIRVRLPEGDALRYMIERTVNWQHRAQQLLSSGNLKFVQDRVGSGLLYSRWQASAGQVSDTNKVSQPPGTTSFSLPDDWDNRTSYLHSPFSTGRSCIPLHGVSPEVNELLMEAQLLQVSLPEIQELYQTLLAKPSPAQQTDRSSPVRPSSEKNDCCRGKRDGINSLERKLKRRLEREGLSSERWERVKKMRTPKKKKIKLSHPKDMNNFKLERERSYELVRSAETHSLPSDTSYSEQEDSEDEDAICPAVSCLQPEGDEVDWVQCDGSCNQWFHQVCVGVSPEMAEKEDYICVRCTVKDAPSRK
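qHTS format, multiple compound concentrations. Buffer 50 mM HEPES pH 7.5/0.01% Tween-20; 200 nM KDM5BΔAP final; 10 min compound preincubation; substrate-mix levels 12.5 µM peptide, 25 µM α-KG, 0.25 mM NAD⁺; 30 min RT; ΔRFU.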
A number is an active result; . = inactive.

SMILES	KDM5B inhibitor
O=C(Cc1ccc(CO)cc1)N1CCOC(C(F)(F)F)C1 (stereo unspecified)	.
C=CC[N+]1(CC#CCOC(c2ccccc2)c2ccccc2)CCCCC1	.
O=C(NCc1ccc(F)cc1)N1CC(Oc2ccc(-c3noc(-c4ccccc4)n3)cc2)C1	.
COc1ccc(NC(=O)C2(C)CCCc3cnc(Nc4cccnc4)nc32)cc1 (stereo unspecified)	.
NC(=O)Cn1ccc2cc(OCC3CCN(C(=O)Oc4ccccc4Cl)CC3)cnc21	28µM
COc1cccc(CN2CCC3(CC2)COc2ccccc2C(=O)N3)c1	.
COC(=O)/C(=C1/Oc2c(C)cc(C)cc2S1)C(F)(F)F	.
Cc1cn2nnc(C(=O)N3CCC(C(=O)Nc4ccc(F)c(Cl)c4)CC3)c2c(=O)[nH]1	.
CCOc1ccc(N2C(=O)CCS2(=O)=O)cc1S(=O)(=O)NCc1ccco1	.
CCc1nc2nccc(-c3cccc(OC)c3)n2n1	25µM
CCCCN(Cc1cc2ccccc2[nH]c1=O)C(=O)c1cc(OC)c(OC)c(OC)c1	.
CN(C)c1ccc(-c2noc([C@@H]3CCCN3CC3CCCCC3)n2)cn1	40µM
CCN(CC)C(CNC(=O)c1nc(-c2ccccc2)oc1C)c1ccccc1 (stereo unspecified)	.
Cc1cccc(CNC(=O)c2cc(-c3ccncc3)nc3ccccc23)c1	.
COC(=O)c1ccc(CNC(=O)NOCc2ccccc2)cc1	.
CCc1ccc(NCc2ccc(OC)c(Cn3ccnc3)c2)cc1	.
CSCC(=O)Nc1ccc2n(c1=O)C[C@H]1C[C@@H]2CN(C(=O)c2ccc(-c3ccccc3)cc2)C1	.
COCCCNc1cc(-c2cccs2)nc2c(C)noc12	.
Cc1ccc(-c2ccc(C=O)cc2)cc1Cl	50µM
COc1ccc(NC(=O)c2ccc3c(c2)OCC(=O)N3)cc1	.
Cn1cc(S(=O)(=O)N2CCCC(C(=O)Nc3nn(Cc4ccccc4Cl)cc3Cl)C2)cn1 (stereo unspecified)	.
CCCNC(=O)CNC(=O)c1nn(-c2ccccc2)c(=O)c2ccccc12	.
CCn1c(SCC(=O)Nc2ccc3c(c2)OCCO3)nc2ccsc2c1=O	.
Cc1noc2c(-c3cn[nH]c3)cc(-c3cccc(C(F)(F)F)c3)nc12	.
COc1cccc(CNC(=O)Nc2ncc(-c3ccccc3)n2C)c1	.
SMILES	KDM5B inhibitor
O=C1CCC/C(=N/NC(=O)c2ccc(CSc3ccc(Cl)cc3)cc2)C1	.
O=C(O)CCCC(=O)N1CCNCC1	.
CS(=O)(=O)N1CCC(OC2CCN(C(=O)Nc3ccccc3F)CC2)CC1	.
CCN1CCC2(CCC1=O)CN(c1ncnc3c1CCC3)CCN2C (stereo unspecified)	.
Cc1ccc(-c2ccc3nnc(CNC(=O)c4ccc[nH]4)n3n2)cc1C	.
N#Cc1ccc(OCCOC(=O)COc2ccc(Cl)cc2Br)cc1	.
COc1cc(C(=O)NCc2c(C)nn(Cc3ccccc3)c2C)cc(Cl)c1OC	.
COc1cc(SC)ccc1C(=O)Oc1ccccc1C	.
CN(Cc1ccc(F)cc1)C(=O)c1n[nH]c(=O)c2ccccc12	.
COc1ccc(-c2cc(-c3cnn(C)c3)cn3cncc23)cc1	35µM
CCc1ccc(/C(C)=N/NC(=O)c2csc(CC)c2)cc1	.
CNc1ccc(OC2CCN(C(=O)CCc3nc4ccccc4[nH]3)C2)nc1 (stereo unspecified)	28µM
Cc1ccc(Cn2cc(-c3ccncc3)cc2C(=O)NCc2ccc(N(C)C)cc2)cc1	.
CCCOc1nccnc1NC1CCN(S(=O)(=O)C2CC2)CC1	15.8µM
O=C1COCC2(CN1Cc1cccc(OC(F)(F)F)c1)CN(c1ccccc1F)C2	.
Cc1nc(-c2cccc(Cl)c2)n(Cc2nc(-c3ccc(OC(C)C)cc3)oc2C)c(=O)c1CCO	11µM
Cc1c(-c2ccccc2F)[nH]c2ccc(CNS(=O)(=O)C3CC3)cc12	28.2µM
CCOC(=O)CSC1=C(C#N)C(c2ccc(O)c(OC)c2)CC(=O)N1 (stereo unspecified)	.
CCCC(=O)N1CCC(O)(c2ccccc2)[C@H](N2CCCC2)C1 (stereo partly specified)	10µM
O=C(CSc1nc2ccccc2c(=O)n1-c1ccccc1Cl)NCC1CCCO1 (stereo unspecified)	.
CCn1nccc1C(=O)N1CCCn2cc(-c3ccccc3F)nc21	.
CCc1ccc(S(=O)(=O)N2CCC(Oc3ncccc3C(=O)N3CCOCC3)C2)cc1 (stereo unspecified)	.
CCOCCCn1c(=N)c(C(=O)NC2CCCC2)cc2c(=O)n3cccc(C)c3nc21	.
C(#Cc1cc(-c2ccccc2)nc(-c2ccccc2)c1)c1ccccc1	.
Cc1ccc(C)c(NC(=O)CCCc2ccccc2)c1	.
SMILES	KDM5B inhibitor
Cc1ccc(-c2nn(CC(=O)Nc3ccc(F)cc3)c(=O)c3ccccc23)cc1	.
CCOc1ccc(-c2cc3c(=O)n(CC(=O)NCc4ccc(C)cc4)ccn3n2)cc1	.
O=C(c1nnn2cc(-c3ccc(F)cc3)[nH]c(=O)c12)N1CCOCC1	32µM
O=C(CNC(=O)C1CC1)NC(c1ccccc1)c1cc2ccccc2o1 (stereo unspecified)	.
CCC(C)(C(=O)NC1CCCC1)N(Cc1cccs1)C(=O)CNC(=O)c1ccccc1 (stereo unspecified)	.
Cc1cccc2c(C(=O)N3CCN(Cc4ccccc4)CC3)cc(-c3cccnc3)nc12	.
N#Cc1ccc(/C=C/C(=O)N(CCc2ccccc2)Cc2cccs2)cc1	.
Cc1ccccc1CNC(=O)CCc1ccnc(N2CCOCC2)c1	22µM
COc1ccccc1NC(=O)Cc1cccn1-c1ccc(Cl)cc1	.
N#CC1CCN(C(=O)c2cc(Br)cn3ccnc23)CC1	40µM
CC(=O)Nc1ccc(S(=O)(=O)N2CCC(NC(=O)CC(C)(C)C)CC2)cc1	.
O/N=C/c1ccc(OCc2ccccc2)c(OCc2ccccc2)c1	.
O=C(CCc1ncc(-c2ccccc2Cl)o1)Nc1nccs1	.
Cc1cc2nc3n(c(=O)c2n1CC(=O)Nc1ccc(F)cc1)CCC3	.
Cc1ccccc1CNC(=O)c1cc(=O)[nH]c2ccccc12	.
O=C(Cc1noc(C(=O)NCc2ccccn2)n1)Nc1cccc2ncccc12	.
O=C(N[C@H]1CO[C@H]2[C@@H]1OC[C@@H]2Nc1nccc(-c2ccco2)n1)c1ccco1	40µM
COc1ccc(NC(=O)N2C[C@@H]3C[C@H](C2)c2ccc(NC(=O)c4ccccc4)c(=O)n2C3)cc1	.
CN1CCN(C2(CNC(=O)COc3ccc4ccc(=O)oc4c3)CCCCC2)CC1	.
CC(C)CSc1nnc(SCC(=O)NCc2ccccc2)s1	.
Cc1ccc(CN2CCCn3nc(C)c(-c4ccccc4-c4ccccc4)c32)o1	35µM

Screening results as filed in PubChem BioAssay.
